# Data published in article PMC11006913.
# Target: T1, NKX2-6 (Homo sapiens, UniProt A6NCS4 118-204, R150C)
# T1 sequence: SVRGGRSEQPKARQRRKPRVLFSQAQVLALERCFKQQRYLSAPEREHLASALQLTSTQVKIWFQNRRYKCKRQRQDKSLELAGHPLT
# Assay: PBM; 200 nM protein, PBS
# Conditions: dsDNA, one strand shown
row,Sequence,binding signal
1,CTCTTGAC,"11.2 upbm affinity estimate (log intensity, higher = more binding, comparable within an allelic series)"
2,AACCGCCC,"9.72 upbm affinity estimate (log intensity, higher = more binding, comparable within an allelic series)"
3,CCCCGTTC,"9.42 upbm affinity estimate (log intensity, higher = more binding, comparable within an allelic series)"
4,CGGTTAGC,"9.51 upbm affinity estimate (log intensity, higher = more binding, comparable within an allelic series)"
5,CCCGGGGA,"9.42 upbm affinity estimate (log intensity, higher = more binding, comparable within an allelic series)"
6,CACTCGTC,"10.8 upbm affinity estimate (log intensity, higher = more binding, comparable within an allelic series)"
7,AATCCGCC,"9.75 upbm affinity estimate (log intensity, higher = more binding, comparable within an allelic series)"
8,CCCGCAGC,"9.3 upbm affinity estimate (log intensity, higher = more binding, comparable within an allelic series)"
9,AGAGTGGC,"10.9 upbm affinity estimate (log intensity, higher = more binding, comparable within an allelic series)"
10,CACTCTCA,"10.9 upbm affinity estimate (log intensity, higher = more binding, comparable within an allelic series)"
11,AAAGTGAG,"10.8 upbm affinity estimate (log intensity, higher = more binding, comparable within an allelic series)"
12,ACCGGTGG,"9.26 upbm affinity estimate (log intensity, higher = more binding, comparable within an allelic series)"
13,CGCGGGCA,"9.67 upbm affinity estimate (log intensity, higher = more binding, comparable within an allelic series)"
14,GACCTGGC,"9.43 upbm affinity estimate (log intensity, higher = more binding, comparable within an allelic series)"
15,CCCCAACC,"9.37 upbm affinity estimate (log intensity, higher = more binding, comparable within an allelic series)"
16,GGGGCCAC,"9.87 upbm affinity estimate (log intensity, higher = more binding, comparable within an allelic series)"
17,ATACTTGG,"10.8 upbm affinity estimate (log intensity, higher = more binding, comparable within an allelic series)"
18,AAACGGCC,"9.82 upbm affinity estimate (log intensity, higher = more binding, comparable within an allelic series)"
19,CCCAGGGG,"9.24 upbm affinity estimate (log intensity, higher = more binding, comparable within an allelic series)"
20,ACAGCGGG,"9.46 upbm affinity estimate (log intensity, higher = more binding, comparable within an allelic series)"

row,Sequence,binding signal
1,GGCATCCC,"9.47 upbm affinity estimate (log intensity, higher = more binding, comparable within an allelic series)"
2,CGCCAACC,"9.44 upbm affinity estimate (log intensity, higher = more binding, comparable within an allelic series)"
3,CGGACGGC,"9.24 upbm affinity estimate (log intensity, higher = more binding, comparable within an allelic series)"
4,GTAAGTAC,"11.7 upbm affinity estimate (log intensity, higher = more binding, comparable within an allelic series)"
5,CGGGCGGA,"9.09 upbm affinity estimate (log intensity, higher = more binding, comparable within an allelic series)"
6,CTGACCCC,"9.6 upbm affinity estimate (log intensity, higher = more binding, comparable within an allelic series)"
7,CAAGAGGG,"10.9 upbm affinity estimate (log intensity, higher = more binding, comparable within an allelic series)"
8,CCCCCATC,"9.53 upbm affinity estimate (log intensity, higher = more binding, comparable within an allelic series)"
9,CAGCCCTG,"9.44 upbm affinity estimate (log intensity, higher = more binding, comparable within an allelic series)"
10,ACCCGGCA,"9.55 upbm affinity estimate (log intensity, higher = more binding, comparable within an allelic series)"
11,CATGCCGG,"9.42 upbm affinity estimate (log intensity, higher = more binding, comparable within an allelic series)"
12,GACGCCCC,"9.56 upbm affinity estimate (log intensity, higher = more binding, comparable within an allelic series)"
13,GAGTCTGC,"9.64 upbm affinity estimate (log intensity, higher = more binding, comparable within an allelic series)"
14,AGTAAGTA,"11.1 upbm affinity estimate (log intensity, higher = more binding, comparable within an allelic series)"
15,CCGGACCC,"9.31 upbm affinity estimate (log intensity, higher = more binding, comparable within an allelic series)"
16,CGCCCCGC,"9.59 upbm affinity estimate (log intensity, higher = more binding, comparable within an allelic series)"
17,CACGCCAG,"9.43 upbm affinity estimate (log intensity, higher = more binding, comparable within an allelic series)"
18,CCCGCCAG,"9.62 upbm affinity estimate (log intensity, higher = more binding, comparable within an allelic series)"
19,ACAGGGGG,"9.27 upbm affinity estimate (log intensity, higher = more binding, comparable within an allelic series)"
